The record followed here is PubChem BioAssay AID757 (NMMLSC, 2007).

The structures appear in SMILES notation. In all, about 190,000 compounds went through this assay and about 520 (0.27%) were called active. About 2% were inconclusive and are not listed. For the sample, actives were picked, then their nearest neighbours and some compounds at random. A number with no mark means an inactive call.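 Rule for the calls: active = GTP binding activity at least 20 points away from the 100% control level, either lower or higher; inconclusive = compound flagged as likely green fluorescent, judged across all proteins; inactive = the rest.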

In this assay the target is Ras-related C3 botulinum toxin substrate 1 (Homo sapiens) (UniProt P63000). Put plainly: wildtype Rac1 GTP binding modulators, primary screen, biochemical, GST-Rac1 beads, flow cytometry, multiplex (AID 757). The conditions noted are these: fluorescent GTP binding, at 10 µM, actives lie on both sides, 0 = cold GTP competed, 100 = untreated. (In general: Flow cytometry measures light scatter and fluorescence of single cells or particles in a stream.)
For `CC(=O)c1ccc(N2CCN(S(=O)(=O)c3c(C)[nH]c(=O)[nH]c3=O)CC2)cc1`, the GTP binding activity (% of control) was 99%.
On to `Cc1csc(CN(C)C(=O)CC2C(=O)NCCN2CC(C)(C)C)n1` (stereo unspecified), for which the GTP binding activity (% of control) is 98%.
As for `O=C(c1ccc(N2CCOCC2)c([N+](=O)[O-])c1)N1CCN(S(=O)(=O)c2cccs2)CC1`, the figure is 96%; as for `CN(CC(=O)N1CCN(c2ccccc2)CC1)S(=O)(=O)c1cccs1`, 101%.
As for `CN1C(=O)/C(=C/c2ccc(C(=O)NC3CCCC3)cc2)Oc2ccccc21`, the figure is 99%; as for `CCCSc1nc2[nH]ncc2c(=O)[nH]1`, 100%.
Under `O=C(CCC(=O)NNc1nc2ccccc2c2nc(-c3ccccc3)nn12)NCCCN1CCCC1=O` stands 96%; under `O=C(CSc1ccccc1)Nc1ccc(NC(=O)c2ccco2)cc1`, 101%.
For the compound `Cc1cc(OCCCN2CCN(Cc3ccccc3)CC2)ccc1[N+](=O)[O-]`, the GTP binding activity (% of control) is 85%.
As for `CCOc1ccc(S(=O)(=O)Nc2nccs2)cc1`, the figure is 94%; as for `O=C(/C=C/c1ccccc1Cl)Nc1ccc(S(=O)(=O)Nc2ncccn2)cc1`, 100%; as for `CC(C)CCN1CCN(C/C=C/c2ccco2)CC1CCO` (stereo unspecified), 94%.
Under `Cc1cc(C)nc(/N=C2\NC(=O)CC(C(=O)O)N2c2ccc(Cl)cc2Cl)n1` (stereo unspecified) stands 96%.
Regarding `COc1ccc(CC(NC(C)=O)C(=O)NC2CCN(C(=O)c3ccc(OC)c(OC)c3)CC2)cc1OC` (stereo unspecified), the GTP binding activity (% of control) is 98%.
Under `Cc1cc(C)cc(NC(=O)CSc2ccccc2)c1` stands 95%.
With `CCn1cc(C(=O)Nc2cc(C)ccc2C)c(=O)c2ccc(C)nc21`, the GTP binding activity (% of control) is 100%.
Consider `Cc1c(NC(=S)NC(=O)CCc2ccccc2)c(=O)n(-c2ccccc2)n1C`, for which the GTP binding activity (% of control) was 101%.
Under `COC(=O)Cn1cc(/C=C/[N+](=O)[O-])c2ccccc21` stands 93%; under `Cc1ccc(OCC(=O)NC(C)c2ccccc2)c([N+](=O)[O-])n1` (stereo unspecified), 98%; under `CC(=O)N1N=C(c2ccccc2)OC1c1cccnc1` (stereo unspecified), 98%.
As for `COc1c(F)c(F)c(C(=O)O)c(Nc2ccccc2C)c1F`, the figure is 101%.
As for `COc1ccc(-n2c(O)c(C=NCC(c3ccco3)N3CCCC3)c3ccccc3c2=O)cc1OC` (stereo unspecified), the figure is 102%.
On to `CCn1c(CSc2nc(C)cc(C)n2)nnc1SCC(N)=O`, for which the GTP binding activity (% of control) is 95%.
As for `O=C1c2oc3ccccc3c(=O)c2C(c2cccc(O)c2)N1c1ccccn1` (stereo unspecified), the figure is 106%; as for `Cc1cccc(NC(=O)c2cccc(C(F)(F)F)c2)c1`, 98%; as for `COc1cc(C=O)c(Br)cc1OCC(=O)NCc1ccccc1`, 97%.
As to `CC1CN(CCCOc2ccccc2-c2ccccc2)CC(C)O1` (stereo unspecified), the GTP binding activity (% of control) was 94%.
Consider `COC(=O)C1=C(C)NC(=O)/C1=C/c1ccc(CNS(=O)(=O)c2ccc(C)cc2)o1`, for which the GTP binding activity (% of control) is 100%.
As for `COc1ccc(S(=O)(=O)N2CCOCC2)cc1NC(=O)CSc1ncnc2ccccc12`, the figure is 93%; as for `CC(=O)NCCC(=O)Nc1cc(S(=O)(=O)N2CCOCC2)ccc1N1CCOCC1`, 100%; as for `CC(=O)Nc1ccc(S(=O)(=O)NC2(C(F)(F)F)C(=O)NC(C)=C2C#N)cc1` (stereo unspecified), 105%.
Under `CSc1ncccc1C(=O)NC1CCCCCC1` stands 99%; under `CNc1[nH]ncc1[N+](=O)[O-]`, 95%; under `COc1cccc(CNC(=O)CCC2CCCN(C(=O)c3cc(C)[nH]n3)C2)c1` (stereo unspecified), 100%.
Turning to `O=C(Nc1cccnc1)c1ccc(Cl)c([N+](=O)[O-])c1`, the GTP binding activity (% of control) was 98%.
As for `CC(=O)c1ccc(-c2nnc(CCC(=O)N(C)Cc3cnc4ccccn34)o2)s1`, the figure is 92%; as for `CN(Cc1ccccn1)Cc1nc(-c2ccc(Cl)cc2)no1`, 101%; as for `CN(c1ccc(OCC(=O)OCC(=O)Nc2cccc([N+](=O)[O-])c2)cc1)S(=O)(=O)c1ccc(F)cc1`, 101%.
As for `Cc1ccc(NC(=S)NC(=O)c2ccc(-c3ccccc3)cc2)c(C)c1`, the figure is 99%.
With `CNC(=S)Nc1ccc([N+](=O)[O-])cc1`, the GTP binding activity (% of control) was 101%.
Under `O=C(/C=C/c1ccc(Cl)c([N+](=O)[O-])c1)c1cccnc1` stands 78% (active); under `COc1cccc(-n2c(=S)sc3c(=O)n(-c4ccccc4OC)c(SCC4OCCO4)nc32)c1`, 100%.
Under `O=C(NNC(=O)c1ccc(Cl)cc1Cl)c1cccs1` stands 96%; under `CC(=O)NC(Cc1ccc(F)c(F)c1)C(=O)NC1CCN(C(=O)c2ccc(C)cc2)CC1` (stereo unspecified), 103%; under `Oc1ccccc1N1CCN(C(=S)NCc2ccccc2)CC1`, 103%.
Under `COc1ccc(C2(CNC(=O)C(c3ccccc3)c3ccccc3)CCOCC2)cc1OC` stands 123% [activator] (active); under `Cc1ccc(N(C(=O)Cc2cccs2)C(C(=O)NCC2CCCO2)c2ccncc2)cc1` (stereo unspecified), 108%; under `CCCCCN1CC(O)=C(c2ccccc2)C1=N`, 104%.
Consider `COCCNC(=S)N1CCC(NC(=O)C23CC4CC(CC(C4)C2)C3)CC1`, for which the GTP binding activity (% of control) is 104%.
In the case of `Cc1ccc2c(=O)oc(N(C)C)nc2c1`, the GTP binding activity (% of control) was 94%.
As for `O=C(Nc1ccccc1C(=O)N1CCOCC1)c1ccc(Cl)cc1`, the figure is 98%.
Under `CCOc1ccc(-n2cnnn2)cc1S(=O)(=O)N1CCC(C)CC1C` (stereo unspecified) stands 97%.
Under `Cc1cnc(C(=O)N2CCCC(C(=O)c3ccc(C(F)(F)F)cc3)C2)cn1` (stereo unspecified) stands 100%; under `COC(=O)c1c(C(=O)OC)c(-c2cccc(C)c2)n2c1CS(=O)C2` (stereo unspecified), 95%.
Regarding `O=C(N1CCCCC1)N1CCN(C(=O)N2CCCCC2)CC1`, the GTP binding activity (% of control) is 98%.
On to `CCCCNC(=O)C1(c2ccc(OC)cc2)CCOCC1`, for which the GTP binding activity (% of control) was 108%.
Under `COc1cc2c(cc1OC)CC1(CCCCC1)N=C2` stands 102%; under `COc1cccc(-c2ccc(SCC(=O)N3CCN(c4ccccc4)CC3)nn2)c1`, 92%.
As for `CC(C)(C)c1ccc(C(=O)CSc2ncn[nH]2)cc1`, the figure is 105%; as for `CC(Oc1ccc(Br)cc1Br)C(=O)NC1CCCC1` (stereo unspecified), 96%; as for `COc1ccc(N2CCN(C(=O)C3CCN(S(=O)(=O)c4ccc(C)cc4)CC3)CC2)cc1`, 101%.
Consider `CCN(CC(=O)NCc1cccs1)C(=O)c1ccccc1F`, for which the GTP binding activity (% of control) is 98%.
Under `Cc1nc2ccc(NC(=S)N3CCC(C)CC3)cc2nc1C` stands 100%.
With `COCCN(CCOC)C(=S)Nc1ccccc1Cl`, the GTP binding activity (% of control) is 95%.
As for `O=C(Nc1ccccc1)N1CCN(C(=O)Nc2ccccc2)CC1`, the figure is 94%; as for `O=C(C1CCCN1S(=O)(=O)c1ccc(Br)cc1)N1CCOCC1` (stereo unspecified), 97%; as for `O=C(CNC(=O)COc1ccccc1)NCCc1ccccn1`, 102%.
Under `Cc1cccc(NC(=O)CSc2nc3[nH]ncc3c(=O)[nH]2)c1` stands 97%; under `COc1cc(/C=N/NC(=S)Nc2cccnc2)cc(OC)c1O`, 77% (active); under `Cc1cccc(NC(=S)N2CCC(O)CC2)c1C`, 100%.
Under `Cc1nc(-c2ccccc2)sc1C(=O)/C=C/N(C)C` stands 96%; under `CC1CC1C(=O)OCC(=O)c1c(N)n(C)c(=O)n(C)c1=O` (stereo unspecified), 92%.
Regarding `COc1ccc(/C=N/Nc2ncnc3sc4c(c23)CCCC4)cc1O`, the GTP binding activity (% of control) is 77% (active).
Under `CCOC(=O)CCCN1CC(O)=C(c2nc3ccccc3s2)C1=N` stands 102%.
As for `Cc1ccc(NC(=O)CSc2nnc(CNC(=O)c3ccccc3F)o2)cc1`, the figure is 92%; as for `CN1CCN(C(=O)CCc2ncc(C(F)(F)F)cc2Cl)CC1`, 96%.
Under `CCOC(=O)c1sc2nc(C)nc(Nc3ccc(OC)c(OC)c3)c2c1C` stands 89%.
In the case of `O=C(NC1CCCCC1)C1CCCN(S(=O)(=O)c2ccc(Br)s2)C1` (stereo unspecified), the GTP binding activity (% of control) is 100%.
Under `CC1CCC(NC(=O)C2c3ccccc3C(=O)N2Cc2ccc3c(c2)OCO3)CC1` (stereo unspecified) stands 99%; under `CN(C(=O)COc1ncnc2c1cnn2-c1ccccc1)C1CCCCC1`, 102%; under `CSc1nsc(SC)c1NC(=O)OC1CCCCC1`, 30% (active).
Under `C/C(=N\OCC(=O)Nc1ccc(Br)cc1)c1cccs1` stands 93%; under `CN(C)CCN=c1cc(-c2ccccc2)oc2ccc(Cl)cc12`, 102%.
Under `O=C(OCC(=O)c1cccs1)c1ccc([N+](=O)[O-])o1` stands 99%; under `CCN(CCCNC(=O)CCn1c(=O)[nH]c2ccsc2c1=O)c1ccccc1`, 99%; under `COc1ncnc2sc3c(c12)CCCC3`, 104%.
On to `O=C(c1ccc(F)cc1)N1CCCC(c2nc(-c3cccs3)no2)C1` (stereo unspecified), for which the GTP binding activity (% of control) was 99%.
Under `Cc1ccc(SC(CC(=O)c2ccc(C(C)(C)C)cc2)C(=O)O)cc1` (stereo unspecified) stands 79% (active); under `CC(C)C(C)(C#N)NC(=O)CSc1nncn1-c1ccccc1` (stereo unspecified), 104%.
Take `O=C(/C=C\c1cn(-c2ccccc2)nc1-c1cccs1)N1CCOCC1`: the GTP binding activity (% of control) is 106%.
As for `COc1cc(NS(=O)(=O)c2ccc(NC(=O)c3ccc(S(=O)(=O)N4CCCCC4)cc3)cc2)ncn1`, the figure is 95%; as for `CCOC(=O)c1sc(-c2cccc([N+](=O)[O-])c2)cc1N`, 101%.
As for `O=C(NCCCN1CCOCC1)c1ccc(N2CCCC2)c([N+](=O)[O-])c1`, the figure is 99%; as for `CCCNC(=S)N1CCCC(c2nc3ccccc3[nH]2)C1` (stereo unspecified), 97%; as for `O=S(=O)(c1cccc(C(F)(F)F)c1)N1CCN(c2cnccn2)CC1`, 99%.
Under `CCC1CO/C(=C(\C(=C(Cl)Cl)N2CCOCC2)[N+](=O)[O-])N1` (stereo unspecified) stands 101%.
For `COc1ccc2ccccc2c1CNc1nnnn1C`, the GTP binding activity (% of control) was 93%.
Take `CN(CCN1CCOCC1)Cc1nc(-c2ccc3c(c2)OCO3)no1`: the GTP binding activity (% of control) was 98%.
As for `COCCn1c(C)cc(C(=O)CSc2nc3ccccc3c(=O)n2C(C)COC)c1C` (stereo unspecified), the figure is 97%; as for `CN(C)/N=C/c1cn(-c2ccccc2)nc1-c1cccnc1`, 101%.
Under `O=C(/C=C/c1ccc(Cl)cc1Cl)c1cccnc1` stands 92%.
